In PubChem BioAssay (Tox21) one finds Potency data, which are given here for 37 compounds.

Inconclusive results are not listed. A call without a number means that no potency is given here. The source made the active and inactive calls. Unless noted, the call rests on the fitted dose curve; in most records, active means well fitted cell-killing curve with a large enough effect in the repeat runs; inconclusive means weak or mixed curves, or effect the other way; inactive means no such curve, though single readings can be large or run the other way.

One assay deals with Progesterone receptor (Homo sapiens) (UniProt P06401). In words: qHTS assay to identify small molecule antagonists of the progesterone receptor (PR) signaling pathway (AID 1346795; active means well fitted inhibition curve with a large enough effect in the signal ratio in the repeat runs, not every such curve was filed as active; the % refers to the signal ratio; further: potency means the concentration at half of the fitted maximal effect). The settings on record: PR-UAS-bla HEK293T, beta-lactamase FRET ratio, 16 h; series mostly up to 92.4 µM. In a few lines: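 Beta-lactamase reporter, HEK293T PR-UAS-bla line; 2% charcoal-stripped FBS; 6 hr pre-incubation, 37C/5% CO2. Compound + R5020 1 nM final, 16 hr. LiveBLAzer B/G FRET substrate, 2 hr RT; fluorescence intensity read.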
Progesterone receptor (Homo sapiens), sequence (P06401 whole entry, looked up): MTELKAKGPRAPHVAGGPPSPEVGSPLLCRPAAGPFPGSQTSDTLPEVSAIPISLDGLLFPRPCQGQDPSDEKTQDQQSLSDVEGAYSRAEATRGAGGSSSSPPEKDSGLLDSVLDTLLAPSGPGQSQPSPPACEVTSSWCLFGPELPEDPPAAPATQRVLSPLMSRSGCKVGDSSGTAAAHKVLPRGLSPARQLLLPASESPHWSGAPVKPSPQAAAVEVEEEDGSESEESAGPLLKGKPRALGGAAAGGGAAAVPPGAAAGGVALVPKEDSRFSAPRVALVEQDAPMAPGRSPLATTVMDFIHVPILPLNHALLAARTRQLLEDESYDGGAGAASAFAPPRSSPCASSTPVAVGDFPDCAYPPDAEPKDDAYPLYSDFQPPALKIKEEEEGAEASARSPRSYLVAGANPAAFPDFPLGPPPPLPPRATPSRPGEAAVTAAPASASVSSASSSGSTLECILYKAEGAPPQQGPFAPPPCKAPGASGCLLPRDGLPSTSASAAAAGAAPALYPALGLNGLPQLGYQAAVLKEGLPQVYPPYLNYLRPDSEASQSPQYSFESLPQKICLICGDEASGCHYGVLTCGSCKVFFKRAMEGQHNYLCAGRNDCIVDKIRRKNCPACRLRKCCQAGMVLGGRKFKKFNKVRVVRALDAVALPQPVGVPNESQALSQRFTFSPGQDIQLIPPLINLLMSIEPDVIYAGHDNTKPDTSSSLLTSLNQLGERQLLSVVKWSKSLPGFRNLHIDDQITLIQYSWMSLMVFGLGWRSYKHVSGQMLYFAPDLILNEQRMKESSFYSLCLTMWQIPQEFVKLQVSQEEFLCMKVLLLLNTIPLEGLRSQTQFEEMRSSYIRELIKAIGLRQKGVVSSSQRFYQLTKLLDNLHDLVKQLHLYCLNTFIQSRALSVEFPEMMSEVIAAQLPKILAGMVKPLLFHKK
Background: In qHTS, concentration-response curves come from the screen itself.
Take `Nc1nc(Cl)nc2c1ncn2[C@H]1C[C@H](O)[C@@H](CO)O1`: the Potency result is “inactive”.
Same read-out and setting: under `Cc1cc(SC2=C(O)C[C@@](CCc3ccc(N)cc3)(C(C)C)OC2=O)c(C(C)(C)C)cc1CO` stands “inactive”.
On the same count and under the same terms, under `CCCCOC(=O)CC#N` stands “inactive”; under `CC(C)=CCCC(C)C=O` (centres undefined), “inactive”.
Consider `CCC(C)CCCC(C)(C)O` (centres undefined), for which the Potency entry is “inactive”.
On to `Cc1c(Nc2ncccc2C(=O)O)cccc1C(F)(F)F`, for which the Potency entry was “inactive”.
Turning to `CC(C)C/C=C(\C=O)c1ccccc1`, the Potency entry was “inactive”.
On to `CC/C=C\CCO`, for which the Potency entry is “inactive”.
Take `CCCCCCCCCCCCCCCCN`: the Potency entry was “inactive”.
Same read-out and setting: as for `O=C(OCCCCCOC(=O)c1ccccc1)c1ccccc1`, the entry is “inactive”; as for `C=CC(C)CCC=C(C)C` (centres undefined), “inactive”.
With `O=[N+]([O-])c1cccc(I)c1`, the Potency entry is “inactive”.
Same read-out and setting: under `CC(CC(C#N)(c1ccccc1)C(C)C)N(C)C` (centres undefined) stands “inactive”.
For the compound `Nc1ccc(-c2ccc(F)cc2)cc1`, the Potency was 6.11 µM (active).
Same read-out and setting: under `CCCC(=O)OCCC(C)C` stands “inactive”; under `NC(=O)c1ccccc1C(N)=O`, “inactive”.
Take `COC(=O)Cc1cccc2ccccc12`: the Potency result was “inactive”.
`CC(C)(C(=O)O)c1ccc(C(O)CCCN2CCC(C(O)(c3ccccc3)c3ccccc3)CC2)cc1` (centres undefined): the Potency entry is “inactive”.
On the same count and under the same terms, as for `O=Cc1ccc([N+](=O)[O-])cc1`, the entry is “inactive”; as for `O=C(Cl)c1ccc(F)c(Cl)c1`, “inactive”; as for `O=C(O)CCc1nc2ccccc2[nH]1`, “inactive”.
Take `Nc1cccc2c(=O)[nH][nH]c(=O)c12`: the Potency entry was “inactive”.
Same read-out and setting: as for `CCC(C(=O)O)c1ccc(N2Cc3ccccc3C2=O)cc1` (centres undefined), the entry is “inactive”.
As for `O=C(C1CCCCC1)N1CC(=O)N2CCCc3ccccc3C2C1` (centres undefined), the Potency result is “inactive”.
Still for that read-out and setting: as for `N#CCCCC(C#N)CCC#N` (centres undefined), the entry is “inactive”; as for `O=C(O)c1cccc(C(=O)O)c1C(=O)O`, “inactive”.
On the same count and under the same terms, as for `CCCCCO`, the entry is “inactive”; as for `CS(C)=O`, “inactive”.
The same measure, in the same setting: under `CC(CCl)OC(C)CCl` (centres undefined) stands “inactive”.

Tested on in the next assay: not listed separately
Description: qHTS assay to identify small molecule antagonists of the progesterone receptor (PR) signaling pathway - cell viability counter screen (AID 1346798). Further: nearly all actives have a fitted effect of over 50% in size. Conditions: PR-UAS-bla HEK293T viability, CellTiter-Glo luminescence, 16 h; series mostly up to 92.4 µM. The gist of the method: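 Luminescence readout (CellTiter-Glo, 30 min, RT) of viability in PR-UAS-bla HEK293T cells exposed to compound and R5020 agonist for 16 hr at 37C, 5% CO2; run in the same wells as the beta-lactamase reporter read.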
Take `Nc1nc(Cl)nc2c1ncn2[C@H]1C[C@H](O)[C@@H](CO)O1`: the Potency result is “inactive”.
With `Cc1cc(SC2=C(O)C[C@@](CCc3ccc(N)cc3)(C(C)C)OC2=O)c(C(C)(C)C)cc1CO`, the Potency result is “inactive”.
Still for that read-out and setting: as for `CCCCOC(=O)CC#N`, the entry is “inactive”.
Still for that read-out and setting: under `CC(C)=CCCC(C)C=O` (centres undefined) stands “inactive”; under `CCC(C)CCCC(C)(C)O` (centres undefined), “inactive”.
As to `CC(C)C/C=C(\C=O)c1ccccc1`, the Potency entry was “inactive”.
On to `CC/C=C\CCO`, for which the Potency result is “inactive”.
The same measure, in the same setting: as for `CCCCCCCCCCCCCCCCN`, the entry is “inactive”; as for `O=C(OCCCCCOC(=O)c1ccccc1)c1ccccc1`, “inactive”.
Regarding `C=CC(C)CCC=C(C)C` (centres undefined), the Potency result is “inactive”.
On to `O=[N+]([O-])c1cccc(I)c1`, for which the Potency result is “inactive”.
On the same count and under the same terms, as for `CC(CC(C#N)(c1ccccc1)C(C)C)N(C)C` (centres undefined), the entry is “inactive”.
For the compound `Nc1ccc(-c2ccc(F)cc2)cc1`, the Potency entry is “inactive”.
The same measure, in the same setting: under `CCCC(=O)OCCC(C)C` stands “inactive”; under `Cc1ccc(NC(=O)c2ccc(CN3CCN(C)CC3)cc2)cc1Nc1nccc(-c2cccnc2)n1`, “inactive”; under `CC(C)NC(=O)c1ccccc1N`, “inactive”.
With `NC(=O)c1ccccc1C(N)=O`, the Potency result is “inactive”.
Turning to `CCc1ccc2c(c1)C(=O)c1ccccc1C2=O`, the Potency result was “inactive”.
On the same count and under the same terms, as for `COC(=O)Cc1cccc2ccccc12`, the entry is “inactive”.
Regarding `CC(C)C[C@H](NC(=O)[C@H](Cc1ccccc1)NC(=O)c1cnccn1)B(O)O`, the Potency result is “inactive”.
Same read-out and setting: under `CC(C)(C(=O)O)c1ccc(C(O)CCCN2CCC(C(O)(c3ccccc3)c3ccccc3)CC2)cc1` (centres undefined) stands “inactive”; under `CCCc1ccc(OC)cc1`, “inactive”.
In the case of `O=Cc1ccc([N+](=O)[O-])cc1`, the Potency entry is “inactive”.
`O=C(Cl)c1ccc(F)c(Cl)c1`: the Potency entry is “inactive”.
Still for that read-out and setting: under `O=C(O)CCc1nc2ccccc2[nH]1` stands “inactive”; under `CCC(C(=O)O)c1ccc(N2Cc3ccccc3C2=O)cc1` (centres undefined), “inactive”.
As for `O=C(C1CCCCC1)N1CC(=O)N2CCCc3ccccc3C2C1` (centres undefined), the Potency result was “inactive”.
Consider `N#CCCCC(C#N)CCC#N` (centres undefined), for which the Potency result was “inactive”.
Still for that read-out and setting: as for `O=C(O)c1cccc(C(=O)O)c1C(=O)O`, the entry is “inactive”; as for `CCCCCO`, “inactive”.
For `O=C(OCCN1CCOCC1)c1cccnc1Nc1cccc(C(F)(F)F)c1`, the Potency entry is “inactive”.
Same read-out and setting: as for `C[C@H](N)C(=O)N[C@@H](C)C(=O)NC1[C@H]2CN(c3nc4c(cc3F)c(=O)c(C(=O)O)cn4-c3ccc(F)cc3F)C[C@@H]12` (some centres undefined), the entry is “inactive”; as for `CS(C)=O`, “inactive”; as for `CC(CCl)OC(C)CCl` (centres undefined), “inactive”.
Same read-out and setting: as for `O=c1[nH][nH]c2ccccc12`, the entry is “inactive”.

Tested on in a further assay: not listed separately
Description: qHTS assay to identify small molecule agonists of the progesterone receptor (PR) signaling pathway - cell viability counter screen (AID 1346799; calls by dose curve; further: nearly all actives have a fitted effect of over 45% in size; further: potency means the concentration at half of the fitted maximal effect). Conditions: PR-UAS-bla HEK293T viability, CellTiter-Glo luminescence, 16 h; series mostly up to 92.4 µM. In a few lines:
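HEK293T PR-UAS-bla, 3,000 cells/well, 2% charcoal-stripped FBS; 6 h settle, compound 16 h at 37C/5% CO2; LiveBLAzer 2 h RT, then CellTiter-Glo 30 min RT, luminescence read.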
For `Nc1nc(Cl)nc2c1ncn2[C@H]1C[C@H](O)[C@@H](CO)O1`, the Potency entry is “inactive”.
Consider `CC(C)=CCCC(C)C=O` (centres undefined), for which the Potency entry was “inactive”.
The same measure, in the same setting: as for `CCC(C)CCCC(C)(C)O` (centres undefined), the entry is “inactive”.
Same read-out and setting: as for `CC(C)C/C=C(\C=O)c1ccccc1`, the entry is “inactive”.
The same measure, in the same setting: under `CC/C=C\CCO` stands “inactive”; under `O=C(OCCCCCOC(=O)c1ccccc1)c1ccccc1`, “inactive”; under `C=CC(C)CCC=C(C)C` (centres undefined), “inactive”.
On to `O=[N+]([O-])c1cccc(I)c1`, for which the Potency result was “inactive”.
On the same count and under the same terms, as for `CC(CC(C#N)(c1ccccc1)C(C)C)N(C)C` (centres undefined), the entry is “inactive”; as for `Nc1ccc(-c2ccc(F)cc2)cc1`, “inactive”.
Same read-out and setting: as for `CCCC(=O)OCCC(C)C`, the entry is “inactive”; as for `CCc1ccc2c(c1)C(=O)c1ccccc1C2=O`, “inactive”; as for `COC(=O)Cc1cccc2ccccc12`, “inactive”.
With `CC(C)C[C@H](NC(=O)[C@H](Cc1ccccc1)NC(=O)c1cnccn1)B(O)O`, the Potency result was “inactive”.
Regarding `CC(C)(C(=O)O)c1ccc(C(O)CCCN2CCC(C(O)(c3ccccc3)c3ccccc3)CC2)cc1` (centres undefined), the Potency result is “inactive”.
Same read-out and setting: as for `CCCc1ccc(OC)cc1`, the entry is “inactive”.
Same read-out and setting: as for `O=C(O)CCc1nc2ccccc2[nH]1`, the entry is “inactive”; as for `O=C(C1CCCCC1)N1CC(=O)N2CCCc3ccccc3C2C1` (centres undefined), “inactive”; as for `N#CCCCC(C#N)CCC#N` (centres undefined), “inactive”.
Still for that read-out and setting: under `O=C(O)c1cccc(C(=O)O)c1C(=O)O` stands 34.7 µM (active); under `CCCCCO`, “inactive”.
For `O=C(OCCN1CCOCC1)c1cccnc1Nc1cccc(C(F)(F)F)c1`, the Potency entry is “inactive”.
On the same count and under the same terms, as for `CS(C)=O`, the entry is “inactive”; as for `CC(CCl)OC(C)CCl` (centres undefined), “inactive”; as for `O=c1[nH][nH]c2ccccc12`, “inactive”.
